From PubChem
MCF10A rerep: A quantitative high throughput screen for small molecules that induce DNA re-replication in MCF 10a normal breast cells | MCF 10A DNA re-replication, Hoechst nuclear intensity, 48 h | 350,000 tested, 2.9% active | AID 624296, 2012 | Potency, µM (series often up to 46.1 µM), without a hit: at the top dose activity, positive = re-replication, actives largely listed as activators; further: % of control where 0% means no effect; nearly all actives have a fitted effect of over 50% in size
SW480 rereplic: A quantitative high throughput screen for small molecules that induce DNA re-replication in SW480 colon adenocarcinoma cells; AID 624297, 2012; Potency, µM (titrated, usually from 46.1 µM), inactives show top-dose re-replication activation, hits mostly activators; 340,000 tested, 1.8% active; SW480 DNA re-replication, Hoechst DNA content imaging, 48 h; further: % of control where 0% means no effect; nearly all actives have a fitted effect of over 55% in size
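SW480 cells exposed to compounds for 48 hr at 37 C, 5% CO2, then Hoechst-stained 40 min. Nuclear DNA content imaged by fluorescence scanning (405 nm excitation, 500-530 nm emission); re-replication scored as increased high-intensity nuclei.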
KB-3-1 tox: qHTS assay for MDR1-selective chemotherapeutics: Primary screen using the parental adenocarcinoma cell KB-3-1. KB-3-1 viability, CellTiter-Glo ATP luminescence, 72 h. Potency, µM (titrated, usually from 46.1 µM), actives largely listed as cytotoxic. 400,000 tested, 1.4% active; further: on the % scale 0 is the no-effect control and ±100 the full control effect; nearly all actives have a fitted effect of over 60% in size
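Cytotoxicity in the drug-sensitive parental line KB-3-1 was scored as loss of CellTiter-Glo luminescence following 72 h incubation with compound. Values come from curve fitting of normalized concentration-response data.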
KB-V1 cytotox: qHTS assay for MDR1-selective chemotherapeutics: Primary screen using the drug-selected MDR subline cells KB-V1. KB-V1 MDR cells viability, CellTiter-Glo, 72 h. Potency, µM (series often up to 46.1 µM), actives largely listed as cytotoxic. 400,000 tested, 3.4% active; further: on the % scale 0 is the no-effect control and ±100 the full control effect; nearly all actives have a fitted effect of over 60% in size
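KB-V1 MDR subline cells in DMEM (phenol-red free, 10% FBS) exposed to compounds in qHTS concentration series for 72 h at 37 degrees C. Viability read by CellTiter-Glo luminescence; concentration-effect curves fitted after normalization and correction.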
TSG101-PTAP inh: qHTS Assay for Iinhibitors of HIV-1 Budding by Blocking the Interaction of PTAP/TSG101; Fluorescence polarization, FITC-PTAP peptide / Tsg101 binding; Potency, µM (titrated, usually from 115 µM), without a hit: top-dose activity change, negative = inhibition, usual class: inhibitors; 340,000 tested, under 10 active; active means well fitted inhibition curve with a large enough effect in the main read-out, with a control signal flat, not every such curve was filed as active; inconclusive means small, poorly fitted or top-dose-only effect, or effect the other way, or a change in a side signal; inactive means no such curve, though single readings can be large or run the other way; further: % of control where 0% means no effect
Target sequence (Q99816 whole entry, looked up): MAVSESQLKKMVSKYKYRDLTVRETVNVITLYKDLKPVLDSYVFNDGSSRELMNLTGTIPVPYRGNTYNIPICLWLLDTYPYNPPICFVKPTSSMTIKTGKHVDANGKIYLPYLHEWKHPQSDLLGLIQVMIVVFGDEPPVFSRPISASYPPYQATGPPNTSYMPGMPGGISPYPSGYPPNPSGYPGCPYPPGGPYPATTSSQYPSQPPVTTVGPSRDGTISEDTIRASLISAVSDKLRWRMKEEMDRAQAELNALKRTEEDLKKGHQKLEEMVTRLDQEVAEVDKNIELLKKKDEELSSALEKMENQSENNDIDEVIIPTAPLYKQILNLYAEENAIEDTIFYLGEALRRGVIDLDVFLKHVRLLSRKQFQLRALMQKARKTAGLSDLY
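FP read-out: FITC-PTAP peptide, 50 nM final, binding Tsg101 binding domain, 10 uM final; 20 min, r.t.; 10 mM HEPES pH 7.5, 0.15 M NaCl, 0.01% Tween 20, 3 mM EDTA, 0.1 mM TCEP.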
RGS4 inh: Inhibitors of Regulator of G Protein Signaling (RGS) 4: qHTS; AID 504845, 2011; 390,000 tested, 0.039% active; Transcreener GDP fluorescence polarization, RGS4-accelerated GTP hydrolysis; Potency, µM (titrated, usually from 114 µM), for inactives: top-dose activity change, negative = inhibition, usual class: inhibitors; further: on the % scale 0 is the no-effect control and ±100 the full control effect; nearly all actives have a fitted effect of over 75% in size
Target sequence (P49798 whole entry, looked up): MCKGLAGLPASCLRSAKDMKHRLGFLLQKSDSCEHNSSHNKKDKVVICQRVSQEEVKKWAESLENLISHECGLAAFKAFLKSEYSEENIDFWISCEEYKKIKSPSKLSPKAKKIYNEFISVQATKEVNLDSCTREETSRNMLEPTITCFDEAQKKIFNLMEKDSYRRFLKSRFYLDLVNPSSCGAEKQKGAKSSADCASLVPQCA
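MLSMR compounds (23 nl, pin-transferred) preincubated 10 min at room temperature with a 500nM (2x) first reagent, then RGS4 at 900nM (2x) plus Transcreener GDP mix added; fluorescence polarization (620/688 nm) read before and after 90 min at 30 °C.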
Numbers without * were called inactive; i = inactive; ? = inconclusive; . = not tested or not shown; ! = not confirmed by another sample; [ ] = dose if it differs, or a comment. An excerpt weighted towards active compounds, which were near 6.6% of everything screened. Unless noted, the call rests on the fitted dose curve; in most records, active means well fitted curve in the direction sought with a large enough effect; inconclusive means small, poorly fitted or top-dose-only effect, or another doubt; inactive means no such curve, though single readings can be large; an effect the other way counts as inactive or inconclusive. Potency means the concentration at half of the fitted maximal effect.

SMILES	MCF10A rerep	SW480 rereplic	KB-3-1 tox	KB-V1 cytotox	TSG101-PTAP inh	RGS4 inh
O=C(COc1ccc(Br)cc1)N1CCN(Cc2c[nH]c3ccccc23)CC1	?	?	i	18µM*	-1%	-32%
NCCc1cccc(O)c1	.	.	.	.	.	i
C[C@]12CC[C@H](O)C[C@H]1CC[C@@H]1[C@@H]2C[C@@H](O)[C@]2(C)[C@@H](C3=CC(=O)OC3)CC[C@]12O	?	?	1.3µM*	1.6µM*	-1%	3%
COc1ccccc1N1CCN(Cc2cc(C)c(C)cc2O)CC1	?	4%	i	?	0%	-15%
CCn1c(C)[n+](CC(O)COCC2CC=CCC2)c2ccccc21 (configuration not stated)	?	-5%	i	i	-6%	-27%
CCN1CCC[C@@H](OC(=O)C(c2ccccc2)c2ccccc2)C1	-5%[20.6 µM]	-9%[20.6 µM]	.	.	.	.
CCCNC(=O)c1c(N)n(Cc2ccco2)c2nc3ccccc3nc12	2.1µM*	?	i	i	-6%	-40%
Cc1ccccc1[N+](=O)[O-]	16%	-5%	?	i	4%	-10%
CC1=CC2OC3CC4OC(=O)C=CC=CC(=O)OCCC(C)C(O)C(=O)OCC2(CC1)C4(C)C31CO1 (configuration not stated)	12%	?	0.037µM*	0.1µM*	0%	17%
C[C@H]1CCC/C=C/C2C[C@H](O)CC2[C@H](O)/C=C/C(=O)O1 (some centres not stated)	0.26µM*	?	0.026µM*	0.41µM*	-12%	14%
C[C@H]1O[C@@H](O[C@H]2[C@@H](O)C[C@@H](O[C@H]3[C@@H](O)C[C@H](O[C@H]4CC[C@@]5(C)[C@H](CC[C@@H]6[C@@H]5CC[C@]5(C)[C@@H](C7=CC(=O)OC7)CC[C@]65O)C4)O[C@@H]3C)O[C@@H]2C)C[C@H](O)[C@@H]1O	.	.	0.01µM*	?	.	.
O=C(NC(O)C(Cl)(Cl)Cl)NC(O)C(Cl)(Cl)Cl (configuration not stated)	3%	9%	.	.	.	.
CN1C(=O)NC(=O)/C(=C\C=C\c2ccccc2[N+](=O)[O-])C1=O	?	15µM*	?	i	-5%	?
O=C(CSc1nnc(NC(=O)c2cc(Br)ccc2Cl)s1)NCC1CCCO1 (configuration not stated)	0%	?	i	i	-2%	1%
COc1ccc(NC(=O)CCOc2cc(C)ccc2C)cc1S(=O)(=O)N1CCCCC1	?	1%	?	?	2%	-13%
CCOC(=O)c1cnc(SCc2ccc(Cl)c(Cl)c2)nc1N1CC1	13µM*	4.1µM*	i	8.2µM*	1%	-29%
CN(C(=O)Cc1ccc(Cl)c(Cl)c1)C(CN1CCCC1)c1cccc(N=C=S)c1 (configuration not stated)	.	.	.	.	.	440%[56.9 µM]
Cc1sc2c(c1C)C(c1ccc(C(C)(C)C)cc1)=NCC(=O)N2CC(=O)Nc1nccs1	?	26%	?	21µM*	-5%	-29%
Cc1cc(C)cc(N2C(=O)NC(=O)/C(=C/c3cccn3-c3ccc(Cl)cc3)C2=O)c1	16µM*	9%	i	i	-6%	-13%
CC(C)CCn1c(N)c(C(=O)NCc2cccs2)c2nc3ccccc3nc21	1.5µM*	5.8µM*	i	i	-2%	-4%
O=c1c2ccccc2nc(/C=C/c2ccccc2F)n1-c1cccc(O)c1	.	.	.	.	.	-3%
CN(C)CC(C(=O)Cc1ccccc1)c1ccccc1 (configuration not stated)	13µM*	4.6µM*	8.2µM*	?	-4%	?
CN1CC=C(/C=C/c2ccc(-c3ccccc3)cc2)CC1	16µM*	6%	i	i	-1%	-18%
O=[N+]([O-])c1ccc(N2CCNCC2)c(Cl)c1	7.3µM*	-4%	i	?	-1%	-14%
O=S(c1ccccc1)c1ccccc1	-22%	-3%	i	i	-10%	36%
SMILES	MCF10A rerep	SW480 rereplic	KB-3-1 tox	KB-V1 cytotox	TSG101-PTAP inh	RGS4 inh
CCOC(=O)C1(c2ccccc2)CCN(CCC(C#N)(c2ccccc2)c2ccccc2)CC1	?	2.8µM*	i	?	-1%	15%
COC(=O)C1=C(c2cccc(OCc3ccccc3)c2)C[C@@H]2CC[C@H]1N2C(=O)NCCOc1ccccc1	13µM*	-33%	?	?	-1%	17%
O=C(c1cc([N+](=O)[O-])ccc1N1CCNCC1)N1CCOCC1	-3%	-24%	i	i	-6%	-8%
Oc1cc(Cl)cc(Cl)c1Cl	?	-39%	i	i	-1%	-6%
C[C@]12CC[C@H](O)C[C@H]1CC[C@@H]1[C@@H]2CC[C@]2(C)[C@@H](C3=CC(=O)OC3)CC[C@]12O	?	?	1.6µM*	1.5µM*	-3%	-10%
CCOc1ccc2nc(NC(=O)c3cccn(Cc4ccccc4)c3=O)sc2c1	.	.	i	i	.	15%
c1ccc2c(CCNC3CCCCC3)c[nH]c2c1	-12%	21µM*	i	i	-2%	-12%
C[C@H](CO)N1C[C@H](C)[C@@H](CN(C)Cc2ccc(-c3ccccc3)cc2)Oc2c(NC(=O)c3ccncc3)cccc2C1=O	?	18%	?	i	-6%	1%
C#C[C@]1(O)CC[C@H]2[C@@H]3CCC4=Cc5nc6nc7ccccc7n6cc5C[C@]4(C)[C@H]3CC[C@@]21C	?	7.9µM*	i	?	?	-34%
CNCC[C@H](Oc1cccc2ccccc12)c1cccs1	-37%	13µM*	?	?	1%	0%
C[C@H]1CCC[C@@H](O)CCC/C=C/c2cc(O)cc(O)c2C(=O)O1	10µM*	?	i	?	.	-4%
CC(=O)C1CCC2C3CCC4CC(O)CCC4(C)C3CCC12C (configuration not stated)	?	20%	i	i	0%	11%
CC[C@@H](CO)NC(=O)[C@@H]1C=C2c3cccc4c3c(cn4C)C[C@H]2N(C)C1	8%	-4%	i	i	-13%	19µM*!
